What all share (test): DAPPL (digital affinity profiling via proximity ligation, sequencing); 10 mM Tris-HCl pH 7.5, 50 mM NaCl, 1 mM DTT, 4% glycerol, room temperature, 30 min; GST-TFs on glutathione beads, 16-mer random dsDNA library, 0.1% formaldehyde crosslink after washing; high values mean tight binding
Conditions in all cases: protein: recombinant; tags: N-terminal GST; dsDNA, one strand shown

The target of one assay is T1, ELK1 (Homo sapiens, UniProt P19419 1-428).
T1 sequence: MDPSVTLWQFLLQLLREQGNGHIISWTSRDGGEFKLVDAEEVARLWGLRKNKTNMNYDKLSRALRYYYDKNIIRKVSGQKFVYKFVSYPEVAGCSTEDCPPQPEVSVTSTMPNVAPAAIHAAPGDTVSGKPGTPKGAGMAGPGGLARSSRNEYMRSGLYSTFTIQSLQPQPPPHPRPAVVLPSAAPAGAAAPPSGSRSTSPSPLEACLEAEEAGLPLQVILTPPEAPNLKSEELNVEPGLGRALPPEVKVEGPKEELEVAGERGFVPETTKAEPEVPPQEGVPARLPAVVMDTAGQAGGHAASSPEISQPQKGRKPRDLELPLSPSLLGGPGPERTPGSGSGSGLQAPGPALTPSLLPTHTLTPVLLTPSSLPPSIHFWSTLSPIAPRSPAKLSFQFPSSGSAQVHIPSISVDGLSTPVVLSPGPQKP
A digest of the protocol:
(§1)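 Each value of binding signal is a hexamer's read frequency for a factor divided by the same hexamer's frequency in the tag-only sample. Barcoded, bead-captured GST fusions of human transcription factors made in yeast were pooled with that sample and incubated with 200 nmole of a random double-stranded 16-mer DNA library in Tris/NaCl/DTT/glycerol buffer at room temperature for 30 min. Washing, 0.1% formaldehyde crosslinking, proximity ligation, PCR and Illumina NextSeq500 sequencing followed.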

Another assay deals with T2, ERG (Homo sapiens, UniProt P11308 1-479).
T2 sequence: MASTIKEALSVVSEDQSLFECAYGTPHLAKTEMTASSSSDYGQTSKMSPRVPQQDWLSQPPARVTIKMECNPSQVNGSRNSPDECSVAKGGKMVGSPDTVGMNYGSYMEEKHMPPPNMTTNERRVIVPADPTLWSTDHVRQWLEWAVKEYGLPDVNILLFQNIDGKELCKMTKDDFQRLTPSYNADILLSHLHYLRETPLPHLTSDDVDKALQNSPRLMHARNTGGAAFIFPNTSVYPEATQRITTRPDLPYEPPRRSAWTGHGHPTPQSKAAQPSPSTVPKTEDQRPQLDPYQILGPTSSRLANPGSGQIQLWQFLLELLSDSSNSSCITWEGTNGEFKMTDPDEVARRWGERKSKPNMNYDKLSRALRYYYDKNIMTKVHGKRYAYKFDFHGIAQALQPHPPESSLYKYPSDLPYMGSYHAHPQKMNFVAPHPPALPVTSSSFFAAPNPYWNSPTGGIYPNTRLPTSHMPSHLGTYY
Summed up: as §1

The target of a further assay is T3, EHF (Homo sapiens, UniProt Q9NZC4 1-300).
T3 sequence: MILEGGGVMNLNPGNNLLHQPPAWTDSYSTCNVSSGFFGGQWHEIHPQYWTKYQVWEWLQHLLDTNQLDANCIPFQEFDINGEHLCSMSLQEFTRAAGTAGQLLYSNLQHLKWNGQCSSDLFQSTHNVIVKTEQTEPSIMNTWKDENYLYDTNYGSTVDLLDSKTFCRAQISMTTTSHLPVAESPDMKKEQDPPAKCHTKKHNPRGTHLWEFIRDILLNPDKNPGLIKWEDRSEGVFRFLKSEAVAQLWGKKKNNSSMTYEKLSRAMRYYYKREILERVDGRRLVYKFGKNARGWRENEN
A digest of the protocol: as §1

The target of the next assay is SPIB (Homo sapiens, UniProt Q01892 1-262). Summed up:
as §1

The target in a further assay is ETV5 (Homo sapiens, UniProt P41161 1-510). A digest of the protocol: as §1
A further assay concerns the target T4, ELF3 (Homo sapiens, UniProt P78545 1-371).
T4 sequence: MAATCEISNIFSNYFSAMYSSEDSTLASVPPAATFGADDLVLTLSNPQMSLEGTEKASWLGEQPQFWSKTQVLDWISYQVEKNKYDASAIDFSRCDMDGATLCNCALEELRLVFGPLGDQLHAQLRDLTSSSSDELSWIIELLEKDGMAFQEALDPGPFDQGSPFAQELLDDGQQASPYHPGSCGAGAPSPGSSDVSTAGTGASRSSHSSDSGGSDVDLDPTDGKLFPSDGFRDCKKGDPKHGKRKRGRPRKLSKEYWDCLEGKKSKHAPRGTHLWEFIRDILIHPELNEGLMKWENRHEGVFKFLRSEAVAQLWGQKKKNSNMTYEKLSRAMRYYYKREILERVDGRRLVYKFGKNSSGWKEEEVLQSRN
A digest of the protocol:
as §1

In a further assay the target is ETV1 (Homo sapiens, UniProt P50549 1-477). Summed up:
as §1

The next assay has as its target T5, ETS2 (Homo sapiens, UniProt P15036 1-469).
T5 sequence: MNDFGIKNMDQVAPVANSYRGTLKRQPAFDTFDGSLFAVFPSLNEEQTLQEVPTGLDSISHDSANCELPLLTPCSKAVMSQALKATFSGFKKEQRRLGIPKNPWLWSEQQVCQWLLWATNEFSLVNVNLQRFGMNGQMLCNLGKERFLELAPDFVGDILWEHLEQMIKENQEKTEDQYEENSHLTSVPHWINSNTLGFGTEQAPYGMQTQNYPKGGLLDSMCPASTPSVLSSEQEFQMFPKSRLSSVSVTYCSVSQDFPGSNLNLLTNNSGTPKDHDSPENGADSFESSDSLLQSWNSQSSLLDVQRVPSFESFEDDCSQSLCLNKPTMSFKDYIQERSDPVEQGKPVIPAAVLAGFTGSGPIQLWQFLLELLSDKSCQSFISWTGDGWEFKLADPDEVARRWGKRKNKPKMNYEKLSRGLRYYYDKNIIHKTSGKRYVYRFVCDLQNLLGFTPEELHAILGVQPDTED
Summed up:
as §1

A further assay deals with T6, SPDEF (Homo sapiens, UniProt O95238 1-335).
T6 sequence: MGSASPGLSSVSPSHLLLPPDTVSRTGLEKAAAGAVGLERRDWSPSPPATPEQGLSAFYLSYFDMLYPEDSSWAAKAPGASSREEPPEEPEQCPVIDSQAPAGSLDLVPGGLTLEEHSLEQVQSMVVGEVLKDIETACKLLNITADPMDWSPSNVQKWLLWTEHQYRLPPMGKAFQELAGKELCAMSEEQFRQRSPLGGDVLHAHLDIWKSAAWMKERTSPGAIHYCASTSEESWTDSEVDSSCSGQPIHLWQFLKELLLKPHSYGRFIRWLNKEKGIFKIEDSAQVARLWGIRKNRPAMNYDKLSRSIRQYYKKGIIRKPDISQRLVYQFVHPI
A digest of the protocol: as §1

A further assay deals with T7, ETV7 (Homo sapiens, UniProt Q9Y603 1-341).
T7 sequence: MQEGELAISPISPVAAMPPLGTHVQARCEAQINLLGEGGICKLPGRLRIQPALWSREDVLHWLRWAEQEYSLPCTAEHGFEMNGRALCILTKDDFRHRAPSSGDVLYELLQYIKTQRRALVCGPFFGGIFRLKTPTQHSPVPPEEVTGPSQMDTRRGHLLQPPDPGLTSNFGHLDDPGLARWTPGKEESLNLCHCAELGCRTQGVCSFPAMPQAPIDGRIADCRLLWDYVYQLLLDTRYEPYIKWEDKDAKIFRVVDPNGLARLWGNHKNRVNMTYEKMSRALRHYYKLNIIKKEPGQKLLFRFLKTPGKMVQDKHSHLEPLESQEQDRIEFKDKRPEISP
Summed up:
as §1

For the next assay, the target named is T8, ETV3 (Homo sapiens, UniProt P41162-2 1-143).
T8 sequence: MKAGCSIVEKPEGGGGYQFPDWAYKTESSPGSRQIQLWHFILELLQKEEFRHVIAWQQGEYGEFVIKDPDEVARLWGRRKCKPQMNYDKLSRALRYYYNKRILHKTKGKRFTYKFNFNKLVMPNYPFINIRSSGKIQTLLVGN
A digest of the protocol:
as §1

In the next assay the target is ETV6 (Homo sapiens, UniProt P41212 1-452). Summed up: as §1
In a further assay the target is T9, SPIC (Homo sapiens, UniProt Q8N5J4 1-248).
T9 sequence: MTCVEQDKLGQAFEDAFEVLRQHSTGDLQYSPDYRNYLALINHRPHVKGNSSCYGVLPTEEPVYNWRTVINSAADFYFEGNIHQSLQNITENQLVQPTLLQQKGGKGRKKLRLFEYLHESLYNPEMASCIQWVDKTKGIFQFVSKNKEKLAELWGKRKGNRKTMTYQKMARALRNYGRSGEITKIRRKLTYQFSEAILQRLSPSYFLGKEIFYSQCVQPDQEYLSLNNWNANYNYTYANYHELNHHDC
Summed up: as §1

The next assay has as its target T10, ERF (Homo sapiens, UniProt P50548 1-548).
T10 sequence: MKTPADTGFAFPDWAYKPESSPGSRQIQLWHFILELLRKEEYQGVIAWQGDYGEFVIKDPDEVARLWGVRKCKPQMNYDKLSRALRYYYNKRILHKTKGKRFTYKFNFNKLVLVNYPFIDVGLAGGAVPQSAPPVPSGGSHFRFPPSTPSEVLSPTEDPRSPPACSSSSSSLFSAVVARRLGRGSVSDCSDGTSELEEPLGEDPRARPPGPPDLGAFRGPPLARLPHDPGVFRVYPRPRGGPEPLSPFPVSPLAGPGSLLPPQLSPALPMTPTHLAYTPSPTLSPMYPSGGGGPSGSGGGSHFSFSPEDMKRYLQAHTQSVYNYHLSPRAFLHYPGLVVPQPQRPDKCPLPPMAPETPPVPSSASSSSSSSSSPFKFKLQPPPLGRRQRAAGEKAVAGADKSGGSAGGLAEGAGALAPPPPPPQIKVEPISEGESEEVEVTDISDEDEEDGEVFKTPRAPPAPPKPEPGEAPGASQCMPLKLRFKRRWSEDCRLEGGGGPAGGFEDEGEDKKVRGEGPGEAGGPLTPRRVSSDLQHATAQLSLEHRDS
A digest of the protocol: as §1

Chain of ETV5 (P41161 whole entry): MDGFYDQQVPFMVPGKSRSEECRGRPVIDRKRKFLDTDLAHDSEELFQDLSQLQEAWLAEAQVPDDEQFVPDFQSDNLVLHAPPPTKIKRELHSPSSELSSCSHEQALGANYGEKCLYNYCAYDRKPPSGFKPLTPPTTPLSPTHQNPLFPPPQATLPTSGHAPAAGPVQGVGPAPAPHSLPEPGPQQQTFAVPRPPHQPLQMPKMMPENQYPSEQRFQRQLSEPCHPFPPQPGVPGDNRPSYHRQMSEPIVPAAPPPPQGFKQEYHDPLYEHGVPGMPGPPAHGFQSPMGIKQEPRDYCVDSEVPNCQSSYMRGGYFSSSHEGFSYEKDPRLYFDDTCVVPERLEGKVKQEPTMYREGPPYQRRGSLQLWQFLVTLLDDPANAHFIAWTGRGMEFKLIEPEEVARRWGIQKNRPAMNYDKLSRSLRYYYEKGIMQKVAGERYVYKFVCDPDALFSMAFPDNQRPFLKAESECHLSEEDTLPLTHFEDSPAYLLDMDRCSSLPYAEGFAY
Chain of SPIB (Q01892 whole entry): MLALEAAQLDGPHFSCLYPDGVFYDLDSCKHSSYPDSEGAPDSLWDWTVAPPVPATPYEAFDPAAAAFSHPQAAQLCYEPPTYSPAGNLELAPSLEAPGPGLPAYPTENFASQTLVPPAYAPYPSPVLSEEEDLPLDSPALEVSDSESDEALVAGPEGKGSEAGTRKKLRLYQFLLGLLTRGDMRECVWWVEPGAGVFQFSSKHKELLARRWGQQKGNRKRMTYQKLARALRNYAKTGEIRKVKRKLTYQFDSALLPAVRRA
Chain of ETV6 (P41212 whole entry): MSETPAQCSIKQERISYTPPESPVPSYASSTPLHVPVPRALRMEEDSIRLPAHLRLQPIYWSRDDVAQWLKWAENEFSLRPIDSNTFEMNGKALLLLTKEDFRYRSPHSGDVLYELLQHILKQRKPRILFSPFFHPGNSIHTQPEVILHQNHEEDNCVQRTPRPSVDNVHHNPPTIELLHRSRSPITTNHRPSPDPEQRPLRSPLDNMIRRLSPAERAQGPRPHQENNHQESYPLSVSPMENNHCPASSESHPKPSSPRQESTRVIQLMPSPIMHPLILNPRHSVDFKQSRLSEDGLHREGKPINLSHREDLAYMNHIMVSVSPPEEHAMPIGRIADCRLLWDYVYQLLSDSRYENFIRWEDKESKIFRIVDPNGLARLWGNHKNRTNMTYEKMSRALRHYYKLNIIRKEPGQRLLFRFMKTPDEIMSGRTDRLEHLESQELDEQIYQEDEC
Chain of ETV1 (P50549 whole entry): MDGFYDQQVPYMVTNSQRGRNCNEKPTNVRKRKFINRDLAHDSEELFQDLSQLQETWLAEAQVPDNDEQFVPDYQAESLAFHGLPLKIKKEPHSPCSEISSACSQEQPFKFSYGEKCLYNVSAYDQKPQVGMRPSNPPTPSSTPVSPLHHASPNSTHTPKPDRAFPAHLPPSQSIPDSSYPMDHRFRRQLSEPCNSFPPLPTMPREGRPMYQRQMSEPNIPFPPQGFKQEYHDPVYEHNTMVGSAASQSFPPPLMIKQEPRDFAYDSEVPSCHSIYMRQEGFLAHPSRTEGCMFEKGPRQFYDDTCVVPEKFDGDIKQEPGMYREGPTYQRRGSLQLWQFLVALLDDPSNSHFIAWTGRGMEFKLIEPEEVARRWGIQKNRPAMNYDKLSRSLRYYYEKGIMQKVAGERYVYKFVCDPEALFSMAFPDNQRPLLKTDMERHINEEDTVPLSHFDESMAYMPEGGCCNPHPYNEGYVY

Turning to GCCGGA, the binding signal was 1.17 fold enrichment (6-mer frequency, TF over GST control) with ELK1; 1.27 fold enrichment (6-mer frequency, TF over GST control) with ERG; 1.08 fold enrichment (6-mer frequency, TF over GST control) in the assay with EHF; 1.01 fold enrichment (6-mer frequency, TF over GST control) with SPIB; 1.16 fold enrichment (6-mer frequency, TF over GST control) with ETV5; 1.05 fold enrichment (6-mer frequency, TF over GST control) with ELF3. Besides, the binding signal with ETV1 was 1.07 fold enrichment (6-mer frequency, TF over GST control); with ETS2 it was 1.01 fold enrichment (6-mer frequency, TF over GST control); with SPDEF it was 1.37 fold enrichment (6-mer frequency, TF over GST control); with ETV7, 1 fold enrichment (6-mer frequency, TF over GST control); in the assay with ETV3, 1.1 fold enrichment (6-mer frequency, TF over GST control); with ETV6 it was 1.07 fold enrichment (6-mer frequency, TF over GST control).

Consider AGTTAC, for which the binding signal is 1 fold enrichment (6-mer frequency, TF over GST control) with ERG; 1.02 fold enrichment (6-mer frequency, TF over GST control) with EHF; 1.05 fold enrichment (6-mer frequency, TF over GST control) in the assay with ETV5; 1.1 fold enrichment (6-mer frequency, TF over GST control) with SPIC; 1.01 fold enrichment (6-mer frequency, TF over GST control) with ERF.

(Values after paper PMC7862700, “An all-to-all approach to the identification of sequence-specific readers for epigenetic DNA modifications on cytosine”.)
